# Source: the supplement of paper PMC6555819
# Key:
# Test in all cases: PBM binding z-score (relative to random genomic background probes); higher = stronger binding; sequences stand for … in GC…GCGATTGACAGCGTAGAATGAAGG
# [1] = test system: FXR:RXRa (NR concentration 270 nM, RXRa partner concentration 90 nM)
# In short: (§1)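 Ligand-free nuclear receptor dimers were applied to custom Agilent 4×180K protein-binding microarrays whose double-stranded probes carried direct-repeat seeds, single-nucleotide variants, half-site ablations and random human genomic background sequences in 34-nt variable regions. Incubation lasted 1 h. Binding z-scores were computed against the random background probes from regression-normalized fluorescence.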
# [2] = test system: LXRa:RXRa (NR concentration 270 nM, RXRa partner concentration 90 nM)
# In short: as §1
# [3] = test system: LXRa homodimer (NR concentration 270 nM)
# In short: as §1
# [4] = test system: LXRb:RXRa (NR concentration 270 nM, RXRa partner concentration 90 nM)
# In short: as §1
# [5] = test system: LXRb homodimer (NR concentration 270 nM)
# In short: as §1
# [6] = test system: PPARa:RXRa (NR concentration 270 nM, RXRa partner concentration 90 nM)
# In short: as §1
# [7] = test system: PPARg:RXRa (NR concentration 180 nM, RXRa partner concentration 90 nM)
# In short: as §1
# [8] = test system: PPARg:RXRa 270nM:90nM, anti-RXR (NR concentration 270 nM, RXRa partner concentration 90 nM)
# In short: as §1
# [9] = test system: PPARg:RXRa 30nM:10nM, anti-RXR (NR concentration 30 nM, RXRa partner concentration 10 nM)
# In short: as §1
# [10] = test system: PPARg:RXRa 90nM:30nM, anti-RXR (NR concentration 90 nM, RXRa partner concentration 30 nM)
# In short: as §1
# [11] = test system: PPARg:RXRa DBDmut IVT, anti-RXR (DBD mutation: RXRa K156A/R161A, NR concentration 270 nM, RXRa partner concentration 90 nM)
# In short: as §1
# [12] = test system: PPARg:RXRa IVT, anti-PPARg (NR concentration 270 nM, RXRa partner concentration 90 nM)
# In short: as §1
# [13] = test system: PPARg DBDmut:RXRa IVT, anti-PPARg (DBD mutation: PPARg1 K132A/R137A, NR concentration 270 nM, RXRa partner concentration 90 nM)
# In short: as §1
# [14] = test system: PPARg DBDmut IVT, anti-PPARg (DBD mutation: PPARg1 K132A/R137A, NR concentration 270 nM)
# In short: as §1
# [15] = test system: PPARg homodimer (NR concentration 180 nM)
# In short: as §1
# [16] = test system: PXR:RXRa (NR concentration 270 nM, RXRa partner concentration 90 nM)
# In short: as §1
# [17] = test system: PXR homodimer (NR concentration 270 nM)
# In short: as §1
# [18] = test system: RARa:RXR (NR concentration 270 nM, RXRa partner concentration 90 nM)
# In short: as §1
# [19] = test system: RARa homodimer (NR concentration 270 nM)
# In short: as §1
# [20] = test system: RARb:RXRa (NR concentration 270 nM, RXRa partner concentration 90 nM)
# In short: as §1
Sequence,PBM binding z-score [1],PBM binding z-score [2],PBM binding z-score [3],PBM binding z-score [4],PBM binding z-score [5],PBM binding z-score [6],PBM binding z-score [7],PBM binding z-score [8],PBM binding z-score [9],PBM binding z-score [10],PBM binding z-score [11],PBM binding z-score [12],PBM binding z-score [13],PBM binding z-score [14],PBM binding z-score [15],PBM binding z-score [16],PBM binding z-score [17],PBM binding z-score [18],PBM binding z-score [19],PBM binding z-score [20]
ATCGAAAGGTCGAAGGTGTGTATACCCACCCGAA,3.46,3.02,0.143,2.37,0.416,4.08,2.6,3.32,1.5,2.35,-0.369,1.67,0.695,0.274,1.64,2.3,0.219,3.33,0.296,3.52
AGAACGAGGGCACGCTAAGTTGATAGCAGAGTAG,0.75,0.717,-0.396,0.353,-0.515,2.07,2.2,1.87,0.473,1.22,4.41,3.93,1.79,0.754,0.364,1.11,0.0616,1.3,-0.579,2.51
TCTCGGATGACACGAAGGTCAGAGCTTTCCAGAG,2.3,1.55,0.495,1.4,-0.796,2.24,0.758,2.21,2.77,2.56,1.37,0.539,-0.684,-0.814,0.961,1.62,0.0323,2.3,-0.214,2.55
CCTACTGGGCCATTCAGACGTCATTGATCATATG,-0.301,-0.532,-0.873,-0.449,-0.437,0.168,0.616,0.206,0.0211,0.147,4.26,3.42,0.223,0.732,-0.0853,-0.71,-0.506,-0.696,-0.0635,-0.11
TTACCAAGGTGAGTTGAGGTCGTTGATCCAACTC,1.28,2.03,-0.25,1.39,-0.831,2.06,0.352,0.682,0.292,0.637,0.767,1.95,-0.517,-0.489,0.402,4.83,0.689,2.24,-0.309,1.54
CAAACAAGGTCAAGGTCAAAGTCGGTTTGTGCCA,,,4.84,,2.25,6.38,7.93,7.31,4.7,6.55,5.99,6.6,3.37,1.15,4.82,,3,6.86,2.95,
ACAGACAGGTGAGTGAAGGTAATTCAGCTGGACG,0.214,0.102,-0.0483,-0.196,-0.576,-0.0438,0.499,0.152,-0.212,-0.193,0.0687,0.119,0.248,-0.584,-0.206,-0.2,-0.191,-9.88e-05,-0.0883,0.49
CACGAAAGGTCGTGCTCAGGTGAGTATACCAAAC,5.58,4.3,0.166,3.44,0.848,4.88,3.14,3.97,1.14,2.72,1.16,1.86,0.523,0.745,1.9,3.35,0.154,4.28,-0.1,4.13
TCTTGTAGATCAAAGGGTAAGAAAGCCGAAGCCT,0.566,0.4,-0.283,0.288,-0.418,2.51,4.4,5.99,5.35,6.1,1.69,1.86,-0.0494,-0.151,-0.138,0.0425,-0.478,0.483,-0.0812,0.507
TGAATGAGGTTATAAGATCAGGTAACGTTGCAAA,1.34,1.33,-0.261,1.28,0.248,2.76,1.42,1.99,1.02,1.46,1.19,1.74,0.858,0.555,0.252,0.996,0.0498,1.59,0.49,1.12
CAAACTAGGTTACAGAGGTCAAAGTCCGTGCGTA,6.15,6.43,7.09,5.72,2.18,5.82,7.94,7.19,5.19,6.82,7.75,7.64,1.98,1.29,4.38,6.32,7.32,7.03,2.06,4.44
GCCCGGAGGACAAGGTCAGAGCTTTGTCCGTAGA,1.63,1.41,-0.287,1.05,-1.25,1.98,-0.107,0.592,-0.793,-0.158,-0.658,0.093,-1.17,-2.1,0.821,1.56,-0.306,2.17,-1.21,3.16
ACTTACGGGTCAACGAGGGTATAGCACGCGTATA,6.96,4.31,0.258,3.79,0.591,5.61,5.35,5.06,1.72,3.63,2.86,3.73,1.66,1.29,2.05,4.29,1.09,4.78,0.643,4.05
CCTAGGAGGACAACAGGAGGTCAGAGCTGCCAGA,1.35,2.17,2.05,1.53,-0.406,2.1,0.818,0.597,-0.229,0.192,0.869,0.949,-0.763,-0.811,1.47,2.11,0.811,2.48,0.684,2.79
TCTAGTTGGTCAATGGTCACACACTCGAAATGCG,0.812,0.861,0.28,0.966,0.461,1.74,2.89,4.7,4.08,4.79,2.15,2.54,0.677,1.19,1.32,0.698,-0.0663,0.893,0.846,1.62
CCGTCTGGGGCAGAAAGGTTACCATACCATCCGG,0.119,0.206,-0.115,0.58,-1.19,1.64,0.9,1.95,0.171,0.988,0.505,0.764,-1.18,-1.86,0.553,0.821,-0.115,1.51,-0.0366,1.54
CCGAGTAGGTTATGGGGCAGTCAGGCAACGGTGA,0.0419,0.326,-0.0975,0.378,-0.292,1.76,2.58,3.74,1.39,3.3,2.72,3.05,-0.267,-0.985,0.752,-0.312,0.274,-0.198,0.265,0.933
ATCTCTGGGTAAGACTCAGTTCAGTGAAGAACGC,0.0881,0.209,0.369,0.319,0.684,0.1,0.0592,0.276,0.108,0.0741,1.16,1.22,0.795,0.645,0.772,1.16,1.54,0.0495,0.661,0.293
GCTAGCAGGCCAGTTGGGTCACTCAATGACGGGC,-0.488,-0.319,-0.976,-0.381,-1.51,0.54,0.164,0.0245,-0.726,-0.378,0.163,0.353,-1.62,-2.01,-0.447,-0.0174,-0.643,0.497,-0.946,1.27
CTCGACAGGTCGTGCTCAGGTGAGTATACCAAAC,0.806,0.431,-0.39,0.643,-0.717,1.59,0.0674,0.515,-0.386,-0.107,0.245,0.534,-0.84,-0.0221,0.723,0.437,-0.328,1.08,-0.81,1.42
ATCTCTAGGTAAGACTCAGTTCCGTGAAGAACGC,0.132,0.397,0.225,0.111,0.896,-0.155,-0.0539,0.0133,-0.0195,0.0962,1.81,0.672,-0.309,0.647,0.0237,0.093,0.39,-0.00835,0.872,-0.0314
CCGACTGGTGCAGAAAGGTTACCATACCATCCGG,0.086,0.429,-0.181,0.491,-0.9,1.73,0.848,1.18,-0.313,0.336,-0.779,-0.294,-0.872,-1.11,1.03,1,0.0978,1.65,-0.557,1.43
CAAACAAGGTCAAGAGGTCAAAGTCCGCTTCCCG,,,7.29,,2.87,,8.71,8.05,6.08,7.7,5.59,6.52,1.74,1.24,8.18,,5.91,,4.23,
CCTAGCAGTCCAATCTGGGTCACTCAAGGCTTGA,0.349,0.868,-0.0916,0.921,-0.342,2.91,1.73,2.01,-0.0165,1.64,3.55,4.58,-0.524,-0.84,0.738,1.04,-0.0331,1.58,-0.751,1.17
CGAACTAGGTCATCAAGGACAGTGAATACATTGA,3.45,2.23,0.477,1.76,-0.245,4.53,7.15,6.3,3.43,5.6,8.23,8.64,1.85,1.55,1.45,2,1.45,2.13,0.127,3.88
ACAGACAGGTGAGTGTAGGTAACTCAGCTGGACG,0.257,-0.0272,-0.446,-0.538,-0.878,0.215,0.458,0.248,-0.279,-0.0696,0.831,1.24,-0.529,-0.0544,0.128,-0.121,0.0184,0.216,0.676,0.392
GATACAGGGTCAAGGGCAGAGTACGCGTATTGAT,6.94,4.74,0.422,4.1,0.257,5.92,6.21,5.97,2.9,4.69,2.9,4.2,0.998,0.413,2.15,4.01,0.827,4.22,0.496,4.77
CCTCGGAGGACAACAGGAGGTGAGAGCTGCCAGA,-0.0702,-0.357,-0.536,-0.619,-0.875,-0.108,0.133,-0.73,-0.83,-0.93,0.262,0.245,-1.46,-1.64,-0.411,-0.513,-0.0477,-0.183,-0.132,1.13
ATCGACAGGTCGAAGGTGAGTATACCCACCCGAA,0.612,0.709,-0.323,0.59,-0.341,2.27,2.57,2.71,1.04,2.75,-0.979,1.09,0.369,-0.333,0.63,0.914,-0.44,1.5,-0.439,1.64
